ssDAF12 agonist = activators of S. stercoralis DAF-12 nuclear receptor; activation, % at 6.8 µM; hit rate 1% among 370,000; HEK293 ssDAF-12/GRIP1 lit1-tk-luc reporter, luminescence; % of 3 µM dafachronic acid response;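 active = activation above the mean over all tested compounds plus 3 SD, cut at about 0.9% in these data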
DAX1 inh-1 = inhibitors of human orphan nuclear receptor DAX1 (NR0B1); AID 504766; hit rate 0.99% among 340,000; HEK293 Gal4-DAX1 luciferase reporter, luminescence; inhibition, % at 6.75 µM;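 active = inhibition above the mean over all tested compounds plus 3 SD, cut at about 4.2% in these data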;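 also: inhibition shows as a rise in luminescence from relieved DAX1 repression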
Target sequence (P51843 207-470 limits assumed): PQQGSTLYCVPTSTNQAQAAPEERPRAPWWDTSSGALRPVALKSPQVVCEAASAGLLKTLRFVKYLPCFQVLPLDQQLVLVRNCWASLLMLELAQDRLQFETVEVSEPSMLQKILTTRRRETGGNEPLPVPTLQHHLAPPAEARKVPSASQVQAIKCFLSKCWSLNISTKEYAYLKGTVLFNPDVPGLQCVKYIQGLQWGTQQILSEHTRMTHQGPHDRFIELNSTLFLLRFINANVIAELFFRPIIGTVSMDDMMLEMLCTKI
PolyA inh = inhibitors of polyadenylation in S. cerevisiae | hit rate 0.02% among 300,000 | S. cerevisiae SKY197-pL101 polyadenylation reporter, beta-gal luminescence; efflux-impaired pdr1/pdr3 knockout yeast; score 100 = 6 SD above DMSO | activity score, % at 12 µM | AID 1875;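 active = lowest replicate activity score at least 50, where 100 means six control SD above control mean; inconclusive = lowest score under 50 but half or more replicates reach 50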;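 also: yeast exposed to compound for 9 h at 30 °C; higher score means more reporter readthrough which indicates perturbed polyadenylation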
hcDAF12 agonist = activates DAF-12 receptor from parasite H. contortus | HEK293 hcDAF-12 lit1-tk-luc reporter, luminescence; 0% DMSO, 100% Δ7-dafachronic acid | activation, % at 6.8 µM | hit rate 1.4% among 370,000;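 active = activation above the mean of all tested compounds plus 3 SD, cut at about 5.5% in these data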
DAX1 inh-2 = inhibitors of DAX1 repression of SF-1 activated StAR promoter; HEK293T StAR-luciferase reporter, SF-1/DAX-1 repression relief; inhibition, % at 6.8 µM; hit rate 1.1% among 370,000;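 active = inhibition above the mean over all tested compounds plus 3 SD, cut at about 3.6% in these data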;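 also: higher inhibition means more luminescence from relief of DAX-1 repression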
hgDAF12 agonist = activates the H. glycines DAF-12 receptor ligand-binding domain; AID 687014; HEK293 GAL4-hgDAF12 UAS-luciferase reporter, agonist luminescence; normalized to butyrate control; hit rate 1.8% among 370,000; activation, % at 6.8 µM;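 active = activation above a cutoff set at the mean of all screened compounds plus 3 SD, cut at about 10% in these data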
LXR ag = LXR-beta agonism as hcDAF-12 counter-screen; shares compounds with hcDAF12 agonist; HEK293 Gal4-LXR tk-luc reporter, luminescence, 24 h; normalized: DMSO 0%, positive control 100%; activation, % at 6.8 µM; 3,400 tested, under 10 active; AID 743027;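 active = mean percent activation of the reporter above a cutoff set as the average over tested compounds plus their standard deviation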
Target sequence (P55055 whole entry, looked up, the tested form may be a part): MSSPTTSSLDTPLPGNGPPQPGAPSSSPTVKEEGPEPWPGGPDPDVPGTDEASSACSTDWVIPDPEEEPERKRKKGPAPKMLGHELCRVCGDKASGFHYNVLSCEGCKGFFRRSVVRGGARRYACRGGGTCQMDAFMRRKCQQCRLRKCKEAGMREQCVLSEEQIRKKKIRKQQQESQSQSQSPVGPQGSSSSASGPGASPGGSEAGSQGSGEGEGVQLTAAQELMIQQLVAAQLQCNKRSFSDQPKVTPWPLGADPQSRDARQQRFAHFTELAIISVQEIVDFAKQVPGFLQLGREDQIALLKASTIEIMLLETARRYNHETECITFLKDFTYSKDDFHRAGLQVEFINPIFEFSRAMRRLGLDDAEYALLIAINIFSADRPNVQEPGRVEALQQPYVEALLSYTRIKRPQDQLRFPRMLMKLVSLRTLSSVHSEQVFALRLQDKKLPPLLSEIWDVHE
hcDAF12 conf = confirmation of H. contortus DAF-12 agonists; HEK293 hcDAF-12 lit1-tk-luc reporter, luminescence; % of Δ7-dafachronic acid response; shares compounds with hcDAF12 agonist; hit rate 61% among 3,400; activation, % at 6.8 µM;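 active = mean activation across triplicate tests above the threshold derived from the earlier primary screen, cut at about 5.5% in these data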
hgDAF12 ag = hgDAF-12 agonism, confirmation assay. shares compounds with hgDAF12 agonist. HEK293 GAL4-hgDAF12 luciferase reporter, agonist mode; percent of butyrate response. activation, % at 6.8 µM. hit rate 80% among 3,300. AID 743050;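 active = mean activation over triplicate wells above the hit cutoff derived from the earlier primary screen, cut at about 11% in these data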
LXR ag 2 = counter-screen for DAF-12 agonists: agonists of human LXR-beta | shares compounds with hgDAF12 agonist | HEK293 Gal4-LXR luciferase reporter, 24 h | activation, % at 6.8 µM | 3,300 tested, under 10 active;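 active = mean activation of the triplicate above a set limit carried over from the primary screen, none filed active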
Each line names hits and unclear results; the compound was inactive in the other large screens (follow-up assays come after a bar, where shown). The list is not random: actives were taken first. Their share in the collection is about 4.1%.

Cc1cccc(OC(=O)c2ccc3c(=O)n4c(nc3c2)CCC4)c1	none (no result: PolyA inh)
Cc1ccc(-c2nc(N/N=C/c3cccnc3)c3ccccc3n2)cc1	ssDAF12 agonist 2.9, hcDAF12 agonist 13, hgDAF12 agonist 14 | LXR ag inactive | hcDAF12 conf 12 | hgDAF12 ag 21 | LXR ag 2 inactive
Brc1ccc(-n2cnc(-c3ccccc3)c2)cc1	DAX1 inh-1 5.4, hcDAF12 agonist 7.2, hgDAF12 agonist 20 | LXR ag inactive | hcDAF12 conf inactive | hgDAF12 ag 20 | LXR ag 2 inactive
O=C(OC12CCCN(C1)/C(=C/c1ccc(Cl)cc1)C2)C1CCCC1 (centres undefined)	none (no result: DAX1 inh-1, PolyA inh)
CCc1noc(C)c1C(=O)N1CCN(S(=O)(=O)c2ccc(C)cc2)CC1	none
O=C(NC(=S)Nc1ncccn1)c1ccc(F)cc1	none
Cc1cccc(C(=O)NNC(=O)/C=C/C(=O)O)c1	hcDAF12 agonist 8.6 | LXR ag inactive | hcDAF12 conf inactive
COC(=O)[C@@H](Cc1c[nH]c2ccccc12)NC(=O)c1ccc2c(c1)OCO2	ssDAF12 agonist 3.2, hcDAF12 agonist 13, hgDAF12 agonist 16 | LXR ag inactive | hcDAF12 conf 7.9 | hgDAF12 ag 18 | LXR ag 2 inactive
CCOC(=O)C(=O)N=Nc1c(O)n(C)c2ccccc12	none
Cc1cccc(NC(=O)Nc2ccc(C#N)cc2)n1	none
N#Cc1ccc(Cn2nnc(-c3ccc(N4CCOCC4)cc3)n2)cc1	none (no result: DAX1 inh-1, PolyA inh)
C[C@@]12C(=O)N(Cc3ccccc3)CC(=O)N1[C@H]1c3ccccc3OC[C@@H]1[C@@H]2c1ccccc1	none (no result: PolyA inh)
Cc1ccnc(NC(=O)CCC(=O)N(CC(=O)NCCc2ccccc2)c2ccccc2F)c1	none
Cc1ccsc1/C=C/c1ccc2cccc(O)c2n1	ssDAF12 agonist 1.8, hcDAF12 agonist 15, hgDAF12 agonist 17 | LXR ag inactive | hcDAF12 conf 14 | hgDAF12 ag 22 | LXR ag 2 inactive
COc1ccc(C2=Nc3ccccc3N(C(=O)c3ccc4ncccc4c3)C2C(=O)NC2CCCC2)cc1 (centres undefined)	ssDAF12 agonist 2.3, hcDAF12 agonist 9.7, hgDAF12 agonist 18 (no result: DAX1 inh-1, PolyA inh) | LXR ag inactive | hcDAF12 conf 10 | hgDAF12 ag 12 | LXR ag 2 inactive
Oc1cccc2ccc(/C=C/c3cccs3)nc12	ssDAF12 agonist 2.3, hcDAF12 agonist 17, hgDAF12 agonist 20 | LXR ag inactive | hcDAF12 conf 12 | hgDAF12 ag 20 | LXR ag 2 inactive
COC(=O)c1ccc(CSc2nnnn2C)o1	none
O=C(O)C(=O)/C(=C\c1ccccc1)c1ccc2ccccc2n1	ssDAF12 agonist 3.3, hcDAF12 agonist 19, DAX1 inh-2 4.5, hgDAF12 agonist 17 | LXR ag inactive | hcDAF12 conf 16 | hgDAF12 ag 22 | LXR ag 2 inactive
O=c1[nH]c(N/N=C\c2ccc(F)cc2)nc2ccccc12	ssDAF12 agonist 1.6, hcDAF12 agonist 8.4, hgDAF12 agonist 15 | LXR ag inactive | hcDAF12 conf inactive | hgDAF12 ag 18 | LXR ag 2 inactive
Nc1ccccc1SCc1cn2ccccc2n1	ssDAF12 agonist 1.4, hcDAF12 agonist 7.4, DAX1 inh-2 4.2, hgDAF12 agonist 14 | LXR ag inactive | hcDAF12 conf inactive | hgDAF12 ag 14 | LXR ag 2 inactive
Cc1cc(NS(=O)(=O)c2ccc(NC(=O)CSc3nnc(-c4ccco4)n3-c3ccc(Cl)cc3)cc2)nc(C)n1	none (no result: DAX1 inh-1, PolyA inh)
Cn1c(CNc2ccc(Br)cc2)nc2ccccc21	ssDAF12 agonist 1.4, DAX1 inh-1 4.7, hcDAF12 agonist 12, hgDAF12 agonist 14 | LXR ag inactive | hcDAF12 conf 11 | hgDAF12 ag 18 | LXR ag 2 inactive
N#CC1CCN(c2nc(-c3ccc(Br)cc3)cs2)CC1	none (no result: DAX1 inh-1, PolyA inh, DAX1 inh-2)
Cc1ccc(/C=C/C(=O)Nc2nccs2)o1	none
COc1ccc(-n2c(SCC(=O)Nc3ccc(C(N)=O)cc3)nc3c([nH]c4ccccc43)c2=O)cc1OC	ssDAF12 agonist 0.9, hcDAF12 agonist 9.7 | LXR ag inactive | hcDAF12 conf 8.8
CC(C)(C)c1cc[n+](/C(C(=S)Nc2ccccc2F)=C(/[O-])c2ccc3c(c2)OCCO3)cc1	hcDAF12 agonist 6.8, hgDAF12 agonist 14 | LXR ag inactive | hcDAF12 conf 7.3 | hgDAF12 ag inactive | LXR ag 2 inactive
Cc1ccc(-c2cc(-c3cccs3)[nH]n2)c(O)c1	ssDAF12 agonist 2.3, hcDAF12 agonist 19, DAX1 inh-2 4.3, hgDAF12 agonist 19 | LXR ag inactive | hcDAF12 conf 13 | hgDAF12 ag 21 | LXR ag 2 inactive
COc1ncnc2c1cnn2-c1ccccc1	none
COc1cccc(CNC(=O)C2CCC(CNS(=O)(=O)c3cccc4cccnc34)CC2)c1OC (centres undefined)	none (no result: DAX1 inh-1, PolyA inh)
C/C(=N\NC(=O)c1nn(C)c(C)c1Br)c1ccc(NC(=O)c2ccccc2F)cc1	DAX1 inh-1 4.4, hcDAF12 agonist 7.2, DAX1 inh-2 4.2, hgDAF12 agonist 14 | LXR ag inactive | hcDAF12 conf inactive | hgDAF12 ag inactive | LXR ag 2 inactive
CCOC(=O)N1N=C(c2ccc(C)cc2)CC1(O)C(F)(F)F (centres undefined)	hcDAF12 agonist 8.1, DAX1 inh-2 4.3, hgDAF12 agonist 11 | LXR ag inactive | hcDAF12 conf 8.0
Oc1c(-c2cc(-c3ccco3)[nH]n2)ccc2ccccc12	ssDAF12 agonist 2.6, hcDAF12 agonist 13, DAX1 inh-2 3.6, hgDAF12 agonist 20 | LXR ag inactive | hcDAF12 conf 15 | hgDAF12 ag 25 | LXR ag 2 inactive
Nc1nc(-c2cccnc2)nc2sc3c(c12)CCCC3	ssDAF12 agonist 1.5, hcDAF12 agonist 8.7, DAX1 inh-2 4.5, hgDAF12 agonist 20 | LXR ag inactive | hcDAF12 conf inactive | hgDAF12 ag 15 | LXR ag 2 inactive
COc1cc(/C=N/N(C)c2ccccc2)ccc1O	hcDAF12 agonist 7.5, hgDAF12 agonist 17 | LXR ag inactive | hcDAF12 conf 8.2 | hgDAF12 ag 18 | LXR ag 2 inactive
C[C@H](O)[C@@H]1C(=O)N2CCc3c([nH]c4cccc(-c5ccccc5)c34)[C@@H]2C[C@@H]1N(C)C(=O)Nc1ccccc1	none (no result: DAX1 inh-1, PolyA inh)
CCN(CC)CCCNC(=O)c1cc2cc(Cl)ccc2nc1N	none (no result: DAX1 inh-1, PolyA inh)
Oc1ccccc1OCc1nc2ccccc2s1	ssDAF12 agonist 1.4, hcDAF12 agonist 7.1, hgDAF12 agonist 11.3 | LXR ag inactive | hcDAF12 conf 6.2
Cc1ccsc1/C=N/Nc1nc2ccccc2[nH]1	hcDAF12 agonist 9.9, DAX1 inh-2 3.7, hgDAF12 agonist 14 | LXR ag inactive | hcDAF12 conf inactive | hgDAF12 ag 14 | LXR ag 2 inactive
COc1cccc(C2c3c(ncn(-c4ccccc4)c3=N)Oc3ccc4ccccc4c32)c1OC (centres undefined)	none (no result: DAX1 inh-1, PolyA inh, DAX1 inh-2)
COC(=O)[C@]12C[C@H](CC(=O)NCCC(C)C)C(=O)N(Cc3ccc(Cl)cc3Cl)C1=C[C@H](C1CCCC1)O[C@@H]2C	none (no result: DAX1 inh-1, PolyA inh)
Cc1ccc2nc3sc(C(=O)NCc4ccco4)c(N)c3cc2c1	hcDAF12 agonist 8.1, DAX1 inh-2 4.3, hgDAF12 agonist 13 | LXR ag inactive | hcDAF12 conf inactive | hgDAF12 ag 20 | LXR ag 2 inactive
